High-throughput results as filed in PubChem BioAssay.
BAZ2B inh = BAZ2B (human) inhibition. Potency, µM (top dose mostly 114 µM), actives largely listed as inhibitors. hit rate 4.4% among 360,000. Q9UIF8. AlphaScreen BAZ2B-H3K14Ac peptide displacement. AID 504333; further: nearly all actives have a fitted effect of over 60% in size
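AlphaScreen displacement: compounds (up to 110uM) incubated 30 min at room temperature with a preformed 50 nM BAZ2B/50 nM biotinylated H3K14Ac peptide complex in PBS pH 7.4 with Tween-20. Donor and acceptor beads at 10 ug/mL final added, 20 min light-protected before reading.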
JMJD2A Tudor inh = blocks the human JMJD2A Tudor domain. O75164. AlphaScreen JMJD2A-Tudor / H3K4me3 peptide binding. Potency, µM (series often up to 114 µM), actives largely listed as inhibitors. hit rate 4.4% among 390,000; further: nearly all actives have a fitted effect of over 50% in size
HP1b binding inh = blocks HP1-beta chromodomain binding to methylated histone tails. hit rate 0.56% among 390,000. Potency, µM (series often up to 114 µM), actives largely listed as inhibitors. AlphaScreen HP1-beta / biotin-H3K9me3 peptide binding. AID 540317; further: nearly all actives have a fitted effect of over 70% in size
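Compound inhibition of the preformed complex between 50 nM HP1-beta and 50 nM biotinylated H3K9me3 peptide was read by AlphaScreen. Buffer was PBS pH 7.4 with 0.01% Tween-20. Incubations ran 30 min at room temperature, with 10 ug/mL donor/acceptor beads.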
GLS inhibitor = glutaminase GLS (human) inhibition | Potency, µM (series often up to 45.5 µM), usual class: inhibitors | hit rate 0.21% among 410,000 | GLS enzymatic activity, qHTS titration
Target sequence (O94925 whole entry, looked up): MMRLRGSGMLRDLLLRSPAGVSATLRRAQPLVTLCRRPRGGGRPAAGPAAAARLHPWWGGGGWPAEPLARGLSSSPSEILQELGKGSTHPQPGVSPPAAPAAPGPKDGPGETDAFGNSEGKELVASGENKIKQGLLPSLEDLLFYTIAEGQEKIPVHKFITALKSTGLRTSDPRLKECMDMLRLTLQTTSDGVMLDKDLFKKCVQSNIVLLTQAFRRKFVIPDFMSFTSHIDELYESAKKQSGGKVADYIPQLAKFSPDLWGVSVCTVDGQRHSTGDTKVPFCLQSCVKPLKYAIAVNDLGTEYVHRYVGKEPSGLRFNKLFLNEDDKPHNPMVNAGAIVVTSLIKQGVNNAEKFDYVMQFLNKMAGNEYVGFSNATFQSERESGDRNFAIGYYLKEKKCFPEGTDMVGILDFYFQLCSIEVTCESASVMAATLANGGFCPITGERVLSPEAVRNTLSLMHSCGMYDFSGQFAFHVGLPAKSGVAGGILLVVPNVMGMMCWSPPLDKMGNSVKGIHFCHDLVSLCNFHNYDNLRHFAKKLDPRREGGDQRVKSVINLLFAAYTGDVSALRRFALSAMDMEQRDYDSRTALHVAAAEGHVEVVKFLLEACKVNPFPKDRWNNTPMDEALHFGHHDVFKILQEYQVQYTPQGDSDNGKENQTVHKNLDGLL
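hKGA in 45 mM KH2PO4 pH 8.2, 0.02% Tween-20 with pin-transferred compounds; 1 mM L-glutamine (stock) plus glutamate oxidase/HRP/Amplex Red coupling added. Fluorescence read initially and after 30 min at RT.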
G9a block = blocks human histone lysine methyltransferase G9a; Q96KQ7; G9a H3K9 monomethylation, AlphaScreen, 2 h; Potency, µM (series often up to 102 µM), actives largely listed as inhibitors; hit rate 8.8% among 350,000; AID 504332; further: nearly all actives have a fitted effect of over 75% in size
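Signal arises when biotinylated H3K9 peptide, once monomethylated, bridges streptavidin donor and antibody-captured acceptor beads. Enzyme at 20 nM was preincubated 15 min with test compounds; peptide 500 nM and SAM 20 uM then reacted for 2 h.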
A number is an active result; – = inactive; ? = inconclusive; · = no result given; ! = a repeat was not active; [ ] = another dose, or the depositor's remark. Shown are actives, neighbours in structure and some others; about 10% of the full set was active somewhere. The call rests on the fitted dose curve; in most records, active means well fitted curve in the direction sought with a large enough effect; inconclusive means small, poorly fitted or top-dose-only effect, or another doubt; inactive means no such curve, though single readings can be large; an effect the other way counts as inactive or inconclusive.

SMILES | BAZ2B inh | JMJD2A Tudor inh | HP1b binding inh | GLS inhibitor | G9a block
N#CC1=C(N)SC(N)=C(C#N)C1CCc1ccccc1 | – | – | – | – | ?
O=C1NC2c3c(Cl)sc(Cl)c3C(=O)C2O1 (centres undefined) | · | 56.2µM | – | ? | ·
Nc1ccn(C2OC(COC(=O)C34CC5CC(CC(C5)C3)C4)C(O)C2O)c(=O)n1 (centres undefined) | · | – | – | – | ·
Cc1ccc2nc(-c3ccc(NS(=O)(=O)c4ccccc4)cc3)sc2c1 | – | – | – | – | –
CCCOc1ccc(/C(O)=C2/C(=O)C(=O)N(CCCn3ccnc3)C2c2ccco2)cc1 (centres undefined) | – | ? | – | – | ·
COc1ccccc1C(=O)Nc1nnc(S(=O)(=O)N2CCCCC2)s1 | – | – | – | – | –
CCOC(=O)c1[nH]c2ccccc2c1NC(=O)c1ccccc1OC | 79µM | – | – | – | ?
CN(CCCNC(=O)Cn1ncc2c([nH]c3ccccc32)c1=O)Cc1ccccc1 | ? | – | – | – | –
Cc1cc(O)ccc1Nc1nc2ccccc2nc1Nc1ccc(O)cc1C | 50µM | 89µM | – | – | 4.5µM
CCc1ccc(NC(=O)c2cc3nc(-c4ccc(C)cc4)cc(C(F)(F)F)n3n2)cc1 | – | – | – | – | –
Clc1ccc(-c2csc(N/N=C\c3cccnc3)n2)cc1 | – | – | – | – | 10µM
COC(=O)c1ccc2nc(-c3ccc(Cl)cc3)c(Cc3ccsc3)n2c1 | · | · | · | – | ·
CC(C)C(=O)NC(c1cccs1)c1cc([N+](=O)[O-])c2cccnc2c1O (centres undefined) | 5.01µM | 15.8µM | – | – | 14.1µM
N#CC1=C(N)N2C(=C(C#N)C1c1ccccc1)Sc1ccccc12 (centres undefined) | – | · | · | · | ?
CC(=O)/C(C#N)=C1\NC(=O)C(Cc2ccccc2C)S1 (centres undefined) | – | ? | – | – | 20µM
CCOC(=O)N1CCN(Cc2nc3cc(NC(=O)c4ccccc4[N+](=O)[O-])ccc3n2C(C)C)CC1 | – | – | – | – | –
Cc1onc(-c2ccccc2Cl)c1C(=O)Nc1nnc(C(C)C)s1 | – | – | – | – | 50µM
CC(C)COc1ccc(C(=O)N(CC(=O)Nc2ccccc2C(F)(F)F)Cc2ccco2)cc1 | – | – | – | – | –[2.33 µM]
O=C(NCc1ccco1)c1cccnc1Cl | – | – | – | – | ?
COc1ccc2c(c1)c1c(c(=O)n(Cc3ccccc3)c(=O)n1Cc1ccccc1Cl)n2C | – | – | – | – | –
Cc1nc(C(C)NC(=O)c2ccc(OC3CCN(Cc4ccccn4)CC3)cc2)c(C)s1 (centres undefined) | 79µM | – | – | – | –
O=C(CSc1ncccc1-c1nc2ccccc2[nH]1)NCc1ccco1 | 56.2µM | 35.5µM | ? | ? | 10µM
CCNc1cc2n(c(=O)n1)CCc1cc(OC)c(OC)cc1-2 | – | – | – | – | –
COc1ccc(/C=N/n2c(-c3n[nH]c4c3CCC4)n[nH]c2=S)cc1OC | – | 1.4µM | – | – | ?
CN1CCC(OC(c2ccccc2)c2ccccc2)CC1 | – | – | – | – | –[2.33 µM]
SMILES | BAZ2B inh | JMJD2A Tudor inh | HP1b binding inh | GLS inhibitor | G9a block
COc1ccccc1C(=O)NN1C(=O)/C(=C/c2cccn2C)SC1=S | 8.9µM | · | · | · | ·
CCN(CC)C(=O)c1cc([N+](=O)[O-])cc2c1-c1ccc([N+](=O)[O-])cc1C2=C(C#N)C#N | ? | ? | – | – | 50µM
COc1ccc(N2CCN(c3nc(NCCO)nc(N4CCOCC4)n3)CC2)cc1 | ? | – | – | – | ?
CNc1nc(-c2c(C)[nH]c3ccc(OC)cc23)cs1 | 50.1µM | ? | – | – | 39.8µM
O=[N+]([O-])c1cc(-c2ccc(/C=N/n3cnnc3)o2)ccc1Cl | – | – | – | – | ·
O=C(COC(=O)c1ccccc1F)NC1CCCC1 | – | – | – | – | –[0.501 µM]
COc1cc(C(=O)N(CCc2ccccc2)C2=CC3CCC(C2)N3C)cc(OC)c1OC (centres undefined) | – | –[11.4 µM] | – | – | ?
Oc1ccc2ccccc2c1N=Nc1ccc(F)cc1 | 2.2µM | 2.2µM | 5.6µM | – | 2µM
CC1=C(c2ccc(NN=C(C#N)C#N)cc2)NNC(=O)C1 | · | · | · | – | ?
CC1CC2=C(NC(=S)NC2c2ccccc2F)/C(=C/c2ccccc2F)C1 (centres undefined) | ? | ? | – | – | 17.8µM
COc1ccc(CNC2CCCCC2C)c(OC)c1 (centres undefined) | 56µM | 2µM | ? | – | 14µM
Cc1ccc2nc(-c3ccc(NC(=O)CCN4C(=O)c5ccccc5C4=O)cc3)sc2c1 | – | – | – | – | 45µM
COc1cccc(-c2nnc(SCC3CNC(=O)O3)n2-c2ccc(Cl)cc2)c1 (centres undefined) | – | – | – | – | 14µM
CCc1nc(SCC(=O)Nc2ccc(N(CC)CC)cc2)n[nH]1 | · | – | – | – | ·
Cc1ccc(C)c(NC(=O)c2cnc3n(c2=O)CCS3)c1 | – | – | – | – | 56.2µM
CN(CC(=O)Nc1ccc(Cl)cc1)C(=O)c1ccc(-n2cncn2)c([N+](=O)[O-])c1 | – | – | – | – | –
c1ccc(C[n+]2c(-c3ccccc3)csc2Nc2ccccc2)cc1 | 7.9µM | ? | 25µM | – | 11µM
COc1cc(CN2CCCN(C)CC2)cc([N+](=O)[O-])c1O | ? | 0.89µM | ? | – | ·
CCOC(=O)c1c(-c2ccccc2)csc1NC(=O)c1cc(-c2cccc(OC)c2)on1 | – | – | – | – | 3.98µM
c1ccc2c(CSc3nnc(-c4ccncc4)o3)cccc2c1 | – | – | – | – | 50µM
Cc1c(NC(=S)N/N=C/c2ccc(N(C)C)cc2)c(=O)n(-c2ccccc2)n1C | – | – | – | – | –
O=C(CSc1nc2cc3ccccc3cc2[nH]1)Nc1cccc(C(F)(F)F)c1 | – | – | – | – | –
CCc1ccc(S(=O)(=O)Nc2ccc3[nH]c(=O)sc3c2)cc1 | – | – | – | – | –
Cc1[nH]c2ccccc2c1-c1csc(N)n1 | ? | – | – | – | 79.4µM
Cc1ccc(C(=O)N/C(=C/c2ccco2)C(=O)N2CCC(C)CC2)cc1 | – | – | – | – | 18µM
CN(C)CCCN(C(=O)c1ccc(S(=O)(=O)N2CCc3ccccc3C2)cc1)c1nc2ccc(F)cc2s1 | – | ? | – | – | 40µM
CCN(CC)c1ccc(NC(=O)CCS(=O)(=O)c2ccc3c(c2)oc(=O)n3C)c(C)c1 | – | – | – | – | ?
C[N+](C)(C)CCN(Cc1ccc(Cl)cc1)c1ccccn1 | 50.1µM | – | – | – | –
O=C(NCCN1CCN(Cc2ccccc2)CC1)C1c2ccccc2C(=O)N2CCc3ccccc3C12 (centres undefined) | – | – | – | – | –
CC(O)CNCCCOc1ccc(Cl)cc1C(C)(C)C (centres undefined) | ? | 0.89µM | ? | – | ·
